The whole screen tested about 310,000 compounds, of which about 2,200 (0.71%) showed an effect of 50% or more. The effect is printed as a negative number. This excerpt belongs to a sample that is enriched for strong results.
Molecular target: human ether-à-go-go-related gene (hERG) potassium channel (human, UniProt Q12809)
Experiment: primary screen, population patch clamp on CHO cells stably expressing hERG; higher = less effect of the substance

Chain of human ether-à-go-go-related gene (hERG) potassium channel (Q12809 whole entry, looked up): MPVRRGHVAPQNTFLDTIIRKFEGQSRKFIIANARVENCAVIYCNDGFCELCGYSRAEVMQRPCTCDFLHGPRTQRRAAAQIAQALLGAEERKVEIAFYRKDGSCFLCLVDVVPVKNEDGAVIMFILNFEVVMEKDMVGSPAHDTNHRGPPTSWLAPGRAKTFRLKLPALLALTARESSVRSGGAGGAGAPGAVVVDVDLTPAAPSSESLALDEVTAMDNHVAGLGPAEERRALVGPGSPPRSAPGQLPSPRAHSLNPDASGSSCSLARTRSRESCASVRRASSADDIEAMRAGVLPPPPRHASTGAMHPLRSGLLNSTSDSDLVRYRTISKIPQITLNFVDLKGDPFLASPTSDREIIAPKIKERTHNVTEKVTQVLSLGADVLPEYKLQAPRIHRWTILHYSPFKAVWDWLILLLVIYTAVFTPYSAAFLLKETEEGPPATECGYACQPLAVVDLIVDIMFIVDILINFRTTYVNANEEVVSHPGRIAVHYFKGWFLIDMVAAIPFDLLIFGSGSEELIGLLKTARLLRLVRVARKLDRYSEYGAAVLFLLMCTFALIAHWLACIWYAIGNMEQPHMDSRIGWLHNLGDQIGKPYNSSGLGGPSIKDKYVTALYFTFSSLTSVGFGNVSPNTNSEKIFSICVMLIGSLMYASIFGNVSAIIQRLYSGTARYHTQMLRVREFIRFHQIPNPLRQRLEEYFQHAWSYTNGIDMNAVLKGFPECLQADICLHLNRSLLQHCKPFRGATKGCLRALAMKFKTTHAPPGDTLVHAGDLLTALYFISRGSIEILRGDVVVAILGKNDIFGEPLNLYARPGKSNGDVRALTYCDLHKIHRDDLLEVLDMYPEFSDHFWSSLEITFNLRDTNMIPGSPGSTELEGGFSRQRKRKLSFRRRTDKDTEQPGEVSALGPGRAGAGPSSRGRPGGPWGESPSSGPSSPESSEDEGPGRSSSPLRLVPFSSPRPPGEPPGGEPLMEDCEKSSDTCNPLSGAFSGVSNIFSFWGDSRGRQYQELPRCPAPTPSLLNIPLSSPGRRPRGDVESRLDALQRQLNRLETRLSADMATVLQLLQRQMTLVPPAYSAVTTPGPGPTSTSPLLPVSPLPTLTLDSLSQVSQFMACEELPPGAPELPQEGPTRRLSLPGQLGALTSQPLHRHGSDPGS

| Structure (SMILES) | hERG current change (%, negative = inhibition) at 1uM |
| --- | --- |
| COc1cccc(CCc2nnc(N)s2)c1 | 13.2% |
| CNC(=O)c1cc2cc(OC)ccc2oc1=O | -4.3% |
| Cc1ccc(-n2ncc3c2CC(C)(C)CC3NC(=O)c2ccncc2)cc1 (centres unmarked) | -48.8% |
| CC(C)CCC(CCNCc1ccccn1)c1ccc(Cl)cc1 (centres unmarked) | -40.7% |
| CC(C)(C)c1ccc(-n2ncc3c2CCCC3NC(=O)c2csnn2)cc1 (centres unmarked) | 9.11% |
| COc1cccc(NC(=O)NC2(C(F)(F)F)Oc3ccccc3O2)c1 | 8.19% |
| COC(=O)c1ccc(/C=N/OCC(=O)NCc2ccc(F)cc2)cc1 | 3.32% |
| COc1ccc(OC)c(CN2CCC(N3CCC(C(=O)NC4CC4)CC3)CC2)c1 | 4.7% |
| O=C(NCc1cccnc1)C12CC3CC(CC(Cl)(C3)C1)C2 | 19% |
| CC1C=CCC2C(=O)N(c3ccccc3OC(=O)c3cccs3)C(=O)C12 (centres unmarked) | 9.04% |
| Cc1ccc(CN2CCN(Cc3ccccc3)C(CCO)C2)s1 (centres unmarked) | -26.7% |
| Cc1cccc2cc(C#N)c(NCCCn3ccnc3)nc12 | -11.1% |
| O=C(N/N=C/c1cc([N+](=O)[O-])cc([N+](=O)[O-])c1O)C(O)(c1ccccc1)c1ccccc1 | 0.978% |
| O=C(CSc1nnc(CNC(=O)c2ccc(F)cc2)o1)Nc1nccs1 | 13.2% |
| CCOC(=O)C1CCN(C(=O)c2sc3nc(C)nc(N4CCC(C)CC4)c3c2C)CC1 | -1.96% |
| O=C(CCCc1ccccc1)N1CCN(c2ccc([N+](=O)[O-])cc2)CC1 | -48.2% |
| Cc1cccc(C(=O)NCCCn2ccnc2)c1C | 4.84% |
| CCC(C)NS(=O)(=O)c1ccc(NC(C)=O)cc1 (centres unmarked) | 11.2% |
| CCN(c1ccccc1)S(=O)(=O)c1ccc(Cl)c(C(=O)NCC2CCCO2)c1 (centres unmarked) | 2.1% |
| CCOc1ccc(CN2CCN(C(=O)c3ccccc3)CC2)cc1 | -1.03% |
| CN(C)C(=S)NC(=O)C12CC3(C)CC(C)(CC(C)(C3)C1)C2 | 12.9% |
| Cc1ccc(C2(C)NC(=O)N(CC(=O)Nc3cc(S(=O)(=O)N4CCOCC4)ccc3C)C2=O)cc1 (centres unmarked) | -9.42% |

| Structure (SMILES) | hERG current change (%, negative = inhibition) at 1uM |
| --- | --- |
| COc1ccc(SC[C@H](Cc2ccccc2)N2CCN(CCc3ccccc3)CCC2=O)cc1 | -43.2% |
| COc1ccc(-c2noc3c2-c2nc(-c4ccccc4C)sc2CC3)cc1 | 15.4% |
| CCc1ccc(-c2nc(CN3CCC(C(=O)NCCc4ccc(OC)c(OC)c4)CC3)c(C)o2)cc1 | -40% |
| O=C(Nc1cccc(Oc2ccc3c(c2)C(=O)NC3=O)c1)c1cccs1 | -2.79% |
| O=C(NCCCCC(NC(=O)c1ccc([N+](=O)[O-])cc1)C(=O)O)c1ccc([N+](=O)[O-])cc1 (centres unmarked) | -6.29% |
| Cc1nc2cc3nc(C)sc3cc2s1 | 3.19% |
| CCCCNc1ncnc2sc3c(c12)CCN(CCC)C3 | -80.9% |
| c1ccc2c(c1)CCCn1nnnc1-2 | 6.71% |
| COc1ccccc1N1CCN(CCN(C(=O)C2CCCCC2)c2ccccn2)CC1.O=C(O)/C=C\C(=O)O | 4.2% |
| CCN(CC)CC(O)CN(c1ccccc1)S(=O)(=O)c1ccc2ccccc2c1.Cl (centres unmarked) | -78.5% |
| O=C(C[n+]1cccc(C(=O)Nc2ccccc2)c1)c1ccc([N+](=O)[O-])cc1.[Br-] | -61% |
| Cc1ccc(C(=O)c2coc3cc([N+](=O)[O-])c(O)c([N+](=O)[O-])c23)cc1 | 7.26% |
| O=C(c1cc2c(ccc3ccccc32)o1)N1CCCCC1 | 14.4% |
| CCCCCCn1c(CN2CCN(Cc3ccccc3)CC2)nc2c1c(=O)n(C)c(=O)n2C | -47.2% |
| CCOc1ccc(N2C(=O)CC(NCCNc3ccc([N+](=O)[O-])cn3)C2=O)cc1 (centres unmarked) | -37.8% |
| COc1ccc(NC(=O)CN2CCN(CC(=O)Nc3ccc4c(c3)OCO4)CC2)cc1 | -85.9% |
| CCO.CN1CC=C2C(C#N)=C(N)C(C#N)(C#N)[C@H](c3ccoc3)[C@H]2C1 | 6.1% |
| COc1cc(/C=c2\sc3n(c2=O)CCCN=3)ccc1O | 13.5% |
| O=C(O)CCn1c2c(c3ccccc31)CCCC2 | 19.5% |
| Cc1ccc(S(=O)(=O)N(CC(O)CN2CCOCC2)c2cccc([N+](=O)[O-])c2)cc1 (centres unmarked) | 2.27% |
| CC1CCC(C(C)C)C(OC(=O)Cn2c(COc3ccccc3)[n+](C)c3ccccc32)C1.[Cl-] (centres unmarked) | -54% |
| CC1CCCCC1NC(=O)COC(=O)c1ccc(N(C)C)cc1 (centres unmarked) | 9.14% |

| Structure (SMILES) | hERG current change (%, negative = inhibition) at 1uM |
| --- | --- |
| O=C(NCCN1CCCCC1)c1cc(OCC(F)(F)F)ccc1OCC(F)(F)F | -17.2% |
| Cc1ccc2c(c1)c1c3n2CCN=C3CCC1.Cl | -65.6% |
| CSc1ccc(CN2CCCC(CNC(=O)c3ccc(F)cc3)C2)cc1 (centres unmarked) | -59% |
| CC(C)[C@H]1CN=C2N(CCNC(=O)CCC3CCCCC3)[C@H](Cc3ccc(O)cc3)CN21 | -2.53% |
| CCN(CC)CCNS(=O)(=O)c1ccc2[nH]cc(C(=O)O)c(=O)c2c1 | 10.9% |
| COc1ccccc1OCC(O)Cn1c(=N)n(Cc2ccccc2)c2ccccc21.Cl (centres unmarked) | -39.6% |
| O=C(O)C(=O)O.OC1CCCN(CC(O)COC(c2ccc(F)cc2)c2ccc(F)cc2)C1 (centres unmarked) | -14.2% |
| CC(C)(C)OC(=O)N[C@@H](Cc1ccccc1)C(=O)N1CCC(C(=O)N[C@@H](Cc2c[nH]c3ccccc23)C(=O)O)CC1 | 15% |
| O=C1OCCC1Sc1nnc(-c2ccc3c(c2)OCO3)n1-c1ccccc1 (centres unmarked) | 4.75% |
| CCCc1nc(NC(C)=O)c(C#N)c(-c2ccco2)c1CC | 0.0807% |
| CCC(=O)Nc1cccc(C(=O)Nc2nccs2)c1 | 8.98% |
| O=C(c1cccc([N+](=O)[O-])c1)N1CCN(c2ccc(Cl)cc2)CC1 | 2.13% |
| COc1ccc(/C=C/CN2CCC(Oc3ccc(C(=O)N4CCCCC4)cc3)CC2)cc1 | -15.6% |
| O=[N+]([O-])c1ccc2c(c1)OCCOCCOCCOCCOCCOCCO2 | -32.5% |
| CCOc1ccc(-n2c(SCc3ccc(C#N)cc3)nnc2-c2cccnc2)cc1 | -65.1% |
| CC(=O)N/C(=N/c1nc(C)cc(C)n1)Nc1ccc(C)cc1C | 4.11% |
| COCCNC(=O)c1cccc(OC2CCN(Cc3ccc(F)c(OC)c3)CC2)c1 | 4.26% |
| Nc1ccc(OCc2ccccc2)cc1 | 10.7% |
| CC(C)Oc1ccc(CNC(=O)C2CCN(C(=O)N3CCOc4ccccc43)CC2)cc1 | 6.25% |
| CC(=O)c1ccc2c(c1)OCCOCCOCCOCCOCCO2 | -11.8% |
| COc1ccc(C2CCCN2C(=S)Nc2cccc(Cl)c2C)cc1OC (centres unmarked) | 2.08% |
| Cc1ccc(C(=O)Nc2cccc(C(=O)N3CCOCC3)c2)cc1 | 3.75% |

| Structure (SMILES) | hERG current change (%, negative = inhibition) at 1uM |
| --- | --- |
| Cc1c(O)ccc(NS(=O)(=O)c2ccccc2)c1C | 13% |
| Cc1cccc(NC(=O)Nc2ccc3c(c2)OCO3)n1 | 15.6% |
| Cc1ccsc1/C=N/Nc1ncnc2nc[nH]c12 | -2.18% |
| OC1(c2ccc(Cl)cc2)CCN(Cc2c[nH]c3ccccc23)CC1 | -27.6% |
| O=Cc1c(NCc2ccccc2)c2ccccc2[nH]c1=O | 12.6% |
| CCCCCCCNC1=CC(=O)CC(c2ccco2)C1 (centres unmarked) | -77.6% |
| Cc1cccc(NS(=O)(=O)c2cccc([N+](=O)[O-])c2)n1 | 13.7% |
| O=C(O)CC(NC(=O)C12CC3CC(CC(C3)C1)C2)c1cc([N+](=O)[O-])ccc1Cl (centres unmarked) | 2.33% |
| CCN(CC)CCNC(C(=O)Nc1ccc([N+](=O)[O-])cc1Br)c1ccccc1 (centres unmarked) | -86.5% |
| CCN(Cc1ccccc1)C(=O)C1CCN(C/C(C)=C/c2ccccc2)CC1.O=C(O)C(=O)O | -31% |
| COc1ccc(CNC(=O)C2(CC3CC(c4ccccc4)=NO3)CCN(C(=O)CCCCCBr)CC2)cc1 (centres unmarked) | -60.3% |
| CC1CCC(C(C)C)C(OC(=O)Cn2c(-c3ccc(Br)cc3)[n+](C)c3ccccc32)C1.[Cl-] (centres unmarked) | -60.7% |
| COc1ccc(C2=NOC(C(=O)N3CCN(C(=O)c4ccco4)CC3)C2)cc1OC (centres unmarked) | 15.8% |
| CCOC(=O)N1CCC(N2CCCC(C(=O)c3ccc4cc(OC)ccc4c3)C2)CC1 (centres unmarked) | -55.1% |
| CCC(=O)N(Cc1ccc(C)cc1)Cc1cc2cc3c(cc2[nH]c1=O)OCO3 | 0.914% |
| CCn1c2ccc(F)cc2c2nc3ccccc3nc21 | 10.2% |
| COc1ccc(CNC(=O)C2(CC3CC(c4ccccc4)=NO3)CCN(C(=O)C3CCCC3)CC2)cc1 (centres unmarked) | -67.1% |
| COc1ccc(/C=C(\NC(=O)c2ccc([N+](=O)[O-])cc2)C(=O)NCCCN2CCOCC2)cc1 | -41% |
| CCOC(=O)c1cc2c(=O)n3cccc(C)c3nc2n(CCCOC)c1=NC(=O)c1cccnc1 | -65.4% |
| CSc1ccc(NC(=O)NCCCN2CCC(Cc3ccccc3)CC2)cc1 | -76% |

— PMC4336329 (PLoS ONE, 2015)
